# Measurements from PubChem BioAssay (NCATS).
# Inconclusive results are not listed. Entries that show only a call come without a potency. Active and inactive are the calls of the source. Calls follow the shape of the dose curve; as a rule, active = well fitted cell-killing curve with a large enough effect; inconclusive = small, poorly fitted or top-dose-only effect, or effect the other way; inactive = no such curve, though single readings can be large or run the other way.
# Assay: Quantitative High-Throughput drug screen in 47 multiple myeloma cell lines against the NCATS MIPE library collection: PE2_PLB cell viability assay (AID 1919869); also: nearly all actives have a fitted effect of over 35% in size
# Conditions: PE2_PLB myeloma cells viability, ATP luminescence, 48 h; series mostly up to 45.8 µM
# Source text: PI: Beverly A. Mock Ph.D.
# Laboratory of Cancer Biology and Genetics,
# Center for Cancer Research, National Cancer Institute,
# National Institute of Health, Bethesda, Maryland
# Drug resistance and disease progression are common in multiple myeloma (MM) patients, underscoring the need for new therapeutic combinations. […] We hypothesized that effective combinations would reduce MYC expression and enhance p16 activity. […] These preclinical data identify potentially useful drug combinations for evaluation in drug-resistant MM and reveal potential mechanisms of combined drug sensitivity.
# Described herein is the primary MIPE qHTS used to cherrypick compounds. Validated compounds were then further tested for potential synergistic activiy.
# [1] Peat TJ, Gaikwad SM, Dubois W, Gyabaah-Kessie N, Zhang S, Gorjifard S, Phyo Z, Andres M, Hughitt VK, Simpson RM, Miller MA, Girvin AT, Taylor A, Williams D, D'Antonio N, Zhang Y, Rajagopalan A, Flietner E, Wilson K, Zhang X, Shinn P, Klumpp-Thomas C, McKnight C, Itkin Z, Chen L, Kazandijian D, Zhang J, Michalowski AM, Simmons JK, Keats J, Thomas CJ, Mock BA. Drug combinations identified by high-throughput screening promote cell cycle transition and upregulate Smad pathways in myeloma. Cancer Lett. 2023 Aug 1;568:216284. doi: 10.1016/j.canlet.2023.216284. Epub 2023 Jun 24. PMID: 37356470; PMCID: PMC10408729.
# SEQUENCE No. (e.g., 1, 2, 3, etc.); […] (e.g., Cells, Incubation, Reagent, etc.); VALUE and DESCRIPTION.
# 1; Cells; 5 uL; white, solid bottom 1536-well Greiner assay plate.
# 2; Compounds; 23 nL; Kalypsis pin tool (Wako USA) equipped with a 1536-well pin head to transfer to the assay plates.
# 3; Incubation; 48 hours; 37C incubation.
# 4; Reagent;5uL; CellTiter Glo (Promega).
# 5; Detector; 425V; Luminescence; Viewlux PerkinElmer.
# NOTES (numbers refer to Sequence numbers above)
# 1. The cell-based screening methods employed in this study were like those previously published. Briefly, the corresponding myeloma cell lines were screened in 1,536-well plates with 500 cells, 5-uL per well for inhibition of cell viability (assessed by measuring ATP levels with CellTiterGlo).
# 2. NCATS MIPE 4.0 library of approved and investigational drugs were added using the Kalypsis pin tool. Wells treated with DMSO only for 100% viability and media only for 0% viability were used as controls.
# 3. The assay plates were covered and incubated for 48 hours in a 37C, 5% CO2 incubator with controlled humidity.
# 4. After 48 hours, CellTilter-GloTM luminescent substrate mix (Promega) reagent was added to the assay plate and plates we incubated for 5 min at room temperature.
# 5. Signal was measured as median relative luminescence units on a ViewLux (PerkinElmer) multiplate reader.
# [1] Heske CM, Davis MI, Baumgart JT, Wilson K, Gormally MV, Chen L, Zhang X, Ceribelli M, Duveau DY, Guha R, Ferrer M, Arnaldez FI, Ji J, Tran HL, Zhang Y, Mendoza A, Helman LJ, Thomas CJ. Matrix Screen Identifies Synergistic Combination of PARP Inhibitors and Nicotinamide Phosphoribosyltransferase (NAMPT) Inhibitors in Ewing Sarcoma. Clin Cancer Res. 2017 Dec 1;23(23):7301-7311. doi: 10.1158/1078-0432.CCR-17-1121. Epub 2017 Sep 12. PMID: 28899971; PMCID: PMC6636827.
# Potency is read from the fitted curve at half-maximal effect.
row,SMILES,Potency
1,CCC1(c2ccc(N)cc2)CCC(=O)NC1=O (stereo not given),inactive
2,O=C(O)CCCc1ccc(N(CCCl)CCCl)cc1,inactive
3,CC(C)c1cccc(C(C)C)c1O,inactive
4,COc1cc(OC)c(OC)cc1C=O,inactive
5,C[C@]12CC[C@@H]3c4ccc(OC(=O)N(CCCl)CCCl)cc4CC[C@H]3[C@@H]1CC[C@@H]2OP(=O)(O)O,inactive
6,C[C@](O)(CS(=O)(=O)c1ccc(F)cc1)C(=O)Nc1ccc(C#N)c(C(F)(F)F)c1,662 nM (active)
7,C[C@]12CC[C@H]3[C@@H](CC[C@@]45O[C@H]4C(O)=C(C#N)C[C@]35C)[C@H]1CC[C@H]2O,inactive
8,CN1C(=O)CCS(=O)(=O)C1c1ccc(Cl)cc1 (stereo not given),inactive
9,CC(NC(C)(C)C)C(=O)c1cccc(Cl)c1 (stereo not given),inactive
10,CC(C)C[C@H](CN)CC(=O)O,inactive
